Experimental data taken from PubChem BioAssay AID602333 (Sanford-Burnham Center for Chemical Genomics, 2012).
Among all 1,900 compounds or so, about 240 (13%) were called active.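 How the source made its calls: active means mean inhibition at least 40% at 20 µM, or signal 3 deviations below plate average, so some actives read negative; inactive means the rest.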 Only a selection was taken, and actives are over-represented in it overall.

What follows are compounds tested against Prothrombin (Bos taurus) (UniProt P00735) (assay: bovine thrombin protease inhibition, confirmation, counter-screen for Rpn11 inhibitor project, biochemical, fluorescence polarization, single concentration (AID 602333;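 further: plate controls were thrombin with DMSO for no effect and buffer wells lacking thrombin for full effect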)). Settings: bovine thrombin cleavage of Ub4-pepOG, at 20 µM, active compounds read high.
Chain of Prothrombin (Bos taurus) (P00735 whole entry, looked up): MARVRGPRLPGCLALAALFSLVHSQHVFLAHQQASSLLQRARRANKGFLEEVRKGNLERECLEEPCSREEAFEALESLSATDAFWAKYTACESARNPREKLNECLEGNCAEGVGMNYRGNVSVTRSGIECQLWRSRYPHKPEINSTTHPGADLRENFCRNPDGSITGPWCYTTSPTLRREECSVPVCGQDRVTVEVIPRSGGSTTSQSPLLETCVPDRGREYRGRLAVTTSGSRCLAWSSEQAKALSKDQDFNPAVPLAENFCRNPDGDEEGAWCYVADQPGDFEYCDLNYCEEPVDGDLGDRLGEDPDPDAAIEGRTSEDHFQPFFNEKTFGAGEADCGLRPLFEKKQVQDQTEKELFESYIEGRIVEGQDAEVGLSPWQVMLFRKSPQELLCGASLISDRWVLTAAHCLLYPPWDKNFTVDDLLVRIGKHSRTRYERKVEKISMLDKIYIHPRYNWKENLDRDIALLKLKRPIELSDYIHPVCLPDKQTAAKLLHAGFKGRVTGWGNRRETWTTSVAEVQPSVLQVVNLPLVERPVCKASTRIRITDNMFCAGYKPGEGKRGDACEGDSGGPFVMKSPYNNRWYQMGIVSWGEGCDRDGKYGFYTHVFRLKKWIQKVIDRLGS

SMILES | inhibition
Cc1cccc(N2C(=O)NC(=O)/C(=C\c3cnn(-c4ccccc4)c3)C2=O)c1 | 6.14% (inactive)
CCN1C(=O)C(=Cc2c(C)n(CC(=O)NCC3CCCO3)c3ccccc23)C(=O)N(CC)C1=S (stereo not drawn) | 53.3% (active)
O=c1[nH]c(=O)n(Cc2ccccc2)c(O)c1/C=N/Nc1c(F)c(F)c(F)c(F)c1F | 12.8% (inactive)
